Source: PubChem BioAssay AID504635 (The Scripps Research Institute Molecular Screening Center, 2011)
This is one part of the list. Unmarked numbers belong to inactive results. Cut-off read from the data, not from the text of the source: active = inhibition above about 18%; inactive = the rest.

Biological target: Troponin I, cardiac muscle (Homo sapiens) + Troponin T, cardiac muscle (Homo sapiens) + Troponin C, slow skeletal and cardiac muscles (Homo sapiens) (UniProt P19429+P45379+P63316)
Assay: cardiac RTF calcium sensitivity inhibitors, confirmation, biochemical, fluorescence readout (AID 504635)
Details: reconstituted cardiac thin filaments, at 7.15 µM, stronger effect = higher value

Compound: COC1=C[C@@H]2[C@@H]3Cc4ccc(OC)c(O)c4[C@]2(CCN3C)CC1=O
- inhibition: -1.97%
